Assay results from PubChem BioAssay AID488908 (National Center for Advancing Translational Sciences (NCATS), 2010).
“And” between values parts separate entries of the source, which are not always exact repeats. Equal entries are not always repeated. Results filed as inconclusive are left out. A number with no mark means an inactive call. The source made the active and inactive calls. Calls follow the shape of the dose curve; as a rule, active = well fitted inhibition curve with a large enough effect; inconclusive = small, poorly fitted or top-dose-only effect; inactive = flat fitted curve, though single readings scatter.

Experiment: Secondary Assay for lipid storage modulators: Cytotoxcity for probe SAR
Settings: Drosophila S3 cells viability, CellTiter-Glo luminescence, 24 h, with oleic acid added (1 µL, 400 µM); series mostly up to 46.1 µM; activity change, negative = cytotoxicity: at the top concentration
From the text: NIH Molecular Libraries Probe Production Centers Network [MLPCN] NIH Chemical Genomics Center [NCGC] MLPCN Grant: 1 R03 MH085686-01 Assay Submitter (PI): Beller, Mathias; Max-Planck-Institut fur Biophysikalische Chemie, Germany. NCGC Assay Overview: Storing lipids as a reservoir for energy or the anabolism of elementary metabolites is a common feature of probably all cells and is conserved from bacteria to humans. The universal cellular lipid storage organelle is the so-called lipid storage droplet (LD). Although ubiquitous, LDs share a simple structure composed of a hydrophobic core that harbors the storage lipids, which is shielded by a droplet-specific phospholipid monolayer to which proteins are attached. The current model of LD biogenesis involves an incorporation of the lipid core into the membrane leaflets of the endoplasmic reticulum (ER) followed by a subsequent budding-like maturation of a LD, which ultimately pinches off. Once released, LD volume can increase by localized lipogenesis or fusion of existing droplet. Storage lipids are re-mobilized enzymatically by lipase activity. Lipase regulation in the adipocyte is heavily studied and involves multiple components including catecholamine signaling, the LD-associated proteins Perilipin and comparative gene identification (CGI-58) and at least two lipases named hormone sensitive lipase (HSL) and adipocyte triglyceride lipase (ATGL). LD regulation outside of the adipocyte is poorly understood and only few components are known. However, there is an urgent need to learn more about ectopic fat depots as mislocalized storage of lipids, for example in the liver or muscle, is an eminent health problem associated with insulin resistance or the metabolic syndrome. We developed a laser-scanning cytometer assay to enable 1,536-well screening and combined the results of the small molecules screen with an RNAi database based on lipid storage. The compound was tested here for cytotoxcity using CellTiter-Glo.
Assay Protocol Summary: Cytotoxcity assay was performed with embryonic Drosophila S3 cells (Bloomington Drosophila Genomics Resource Center [DGRC]). We dispensed 4 uL of cells at 1.25 x 10^6 cells/mL into Greiner solid white 1,536-well plates with a bottle-valve solenoid-based dispenser (Aurora) to obtain 5,000 cells/well. A total of 23 nL of compound solution of different concentrations were transferred to the assay plates using a Kalypsys pin tool equipped with a 1,536-pin array containing 10-nL slotted pins (FP1S10, 0.457-mm diameter, 50.8 mm long; V&P Scientific). One microliter of oleic acid (400 uM) was added, and the plate was lidded with stainless steel rubber gasket lined lids containing pinholes. After 24 hrs of incubation at 24 degrees Celsius and 95% humidity, 4 uL of CellTiter-Glo (Promega) was added to the wells. Luminescence was detected on the Perkin Elmer ViewLux.

| Structure (SMILES) | activity change, negative = cytotoxicity | Potency |
| --- | --- | --- |
| CCOc1ccc(CCNC(=O)C2CCCCC2)cc1OCC | -18.7% | – |
| O=C(Cc1cccs1)Nc1nc(-c2ccc3c(c2)CCC3)cs1 | -15.7% | – |
| O=C(NC1CCCc2c1cnn2-c1ccc(F)cc1F)c1cccs1 (stereo not given) | – | 8.88 µM (active) |
| Cc1csc(NC(=O)CSc2ncc(-c3ccccc3)n2Cc2ccco2)n1 | -14.8% | – |
| O=C(O)c1cccc(-c2noc(-c3ccccc3F)n2)c1 | -10.1% | – |
| COc1ccc(-c2csc(NC(=O)CSc3nnc(Nc4ccccc4)s3)n2)cc1 | -28.8% | – |
| CCOC(=O)C1CCN(C(=O)C2(NC(=O)Nc3ccc(F)cc3F)CCCCC2)CC1 | -18.3% | – |
| CCOc1ccc(CCNC(=O)c2cc3sc(Cl)cc3n2CC)cc1OCC | -22.5% | – |
| O=C(NC1CCCc2c1cnn2-c1ccc(F)cc1F)c1ccc(F)cc1 (stereo not given) | – | 14.1 µM (active) |
| CCOc1ccc(CCNC(=O)c2csc(Br)n2)cc1OCC | -18.6% [at 30.7 µM] | – |
| COc1ccc(Cl)cc1NC(=S)N1CCN(c2ccccc2)CC1 | -3.23% | – |
| COc1ccccc1NC(=S)N1CCN(c2cc(Cl)ccc2C)CC1 | -8.23% | – |
| O=C(Nc1cccc2nn(-c3ccc(F)cc3)cc12)c1ccccn1 | – | 12.5 µM (active) |
| CN(C)CC(=O)NC1CCCc2c1cnn2-c1ccc(F)cc1F (stereo not given) | -8.45% | – |
| CN(C)Cc1ccc(-c2nc3cccc4c3n2CCNC4=O)cc1 | -2.69% | – |
| CCOC(=O)C1CCN(C(=O)C2(NC(=O)Nc3ccccc3Cl)CC2)CC1 | -6.16% | – |
| CCOC(=O)C1CCN(C(=O)C2(NC(=O)Nc3ccccc3Cl)CCCCC2)CC1 | -10.2% | – |
| CCOc1ccc(CCNC(=O)c2cc3ccccc3n2C)cc1OCC | -28.9% | – |
| O=C(NCCc1ccc(O)c(O)c1)c1cc2sccc2[nH]1 | 0.525% | – |
| Cc1cc(SCc2sc(-c3ccc(C(F)(F)F)cc3)nc2C)ccc1OCC(=O)O | -12.1% | – |

| Structure (SMILES) | activity change, negative = cytotoxicity | Potency |
| --- | --- | --- |
| O=C(NC1CCCc2c1cnn2-c1ccc(F)cc1F)c1ccc2cc[nH]c2c1 (stereo not given) | – | 22.3 µM (active) |
| O=C(NC1CCCc2c1cnn2-c1ccc(F)cc1F)c1ccncc1 (stereo not given) | – | 1.41 µM (active) |
| CC(C)(C)OC(=O)NC1CCCc2c1cnn2-c1ccc(F)cc1F (stereo not given) | – | 9.96 µM (active) |
| COc1ccc(CCNC(=O)c2cc3sccc3n2Cc2ccccc2)cc1OC | -27.8% | – |
| O=C(NC1CCCc2c1cnn2-c1ccc(F)cc1F)c1cnccn1 (stereo not given) | – | 3.97 µM (active) |
| Cc1cn(-c2cc(NC(=O)c3ccc(C)c(Nc4nccc(-c5cccnc5)n4)c3)cc(C(F)(F)F)c2)cn1 | -26% | – |
| CCOC(=O)C1CCCN(C(=O)C2(NC(=O)Nc3ccc(F)cc3F)CCCCC2)C1 (stereo not given) | -17.7% | – |
| COc1ccc(-c2cnc(SCC(=O)Nc3nc(C)cs3)n2Cc2ccco2)cc1 | -20.5% [at 30.7 µM] | – |
| O=C(NC1CCCc2c1cnn2-c1ccc(F)cc1F)C1CCCCN1 (stereo not given) | -10.8% | – |
| O=C(NC1CCCc2c1cnn2-c1ccc(F)cc1F)c1ccccn1 (stereo not given) | – | 9.96 µM (active) and 8.88 µM (active) |
| O=C(NCCc1ccc(O)c(O)c1)c1cc2sccc2n1Cc1ccccc1 | -15% | – |
| CCOc1ccc(CCNC(=O)C2=C(C)OCCO2)cc1OCC | -6.76% | – |
| CCOc1ccc(CCNC(=O)c2ccc(N3N=C(C)CC3=O)cc2)cc1OCC | -8.66% | – |
| O=C(Cc1cccs1)Nc1nc(-c2ccncc2)cs1 | -14.5% | – |
| CC1=C(C(=O)NC2CCCc3c2cnn3-c2ccc(F)cc2F)OCCO1 (stereo not given) | – | 0.996 µM (active) |
| Cc1cccc(Nc2nnc(SCC(=O)Nc3nc(-c4ccc(F)cc4)cs3)s2)c1 | -27.2% | – |
| CCOC(=O)C1CCN(C(=O)C2(NC(=O)Nc3ccccc3Cl)CCC2)CC1 | -4.57% | – |
| COc1cc(Nc2ncc(F)c(Nc3ccc4c(n3)NC(=O)C(C)(C)O4)n2)cc(OC)c1OC | -16.2% | – |
| O=C(NC1CCCc2c1cnn2-c1ccc(F)cc1F)c1ccsc1 (stereo not given) | – | 3.97 µM (active) |
| CCn1c(C(=O)NCCc2ccc(OC)c(OC)c2)cc2sc(Cl)cc21 | -2.07% [at 30.7 µM] | – |
